The results in this text go back to PubChem BioAssay AID2685 (National Center for Advancing Translational Sciences (NCATS), 2010).

SMILES strings stand for the structures. Hit rate of the full screen: of about 320,000 compounds, about 2,100 (0.66%) were called active. About 53% were inconclusive and are not listed. Calls come from the whole dose curve; as a rule, active = well fitted inhibition curve with a large enough effect in the signal ratio, with a control signal flat (not every such curve was filed as active); inconclusive = small, poorly fitted or top-dose-only effect, or effect the other way, or a change in a side signal; inactive = flat fitted curve, though single readings scatter; the % refers to the signal ratio. The full list was thinned out, with actives kept by preference.
Potency is the fitted concentration of half-maximal effect.

This assay in a line: qHTS Assay for Lipid Storage Modulators in Drosophila S3 Cells.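 For cell number change: cells counted by Cell Tracker Red CMTPX staining in the red channel.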 For lipid storage change, negative = inhibition: % is set by controls: 0 for no effect and ±100 for the full control effect. As to conditions: BODIPY lipid droplet fluorescence, 18-24 h, cells fed with added oleic acid; cell number change: measured here: cell count max response; series mostly up to 46.1 µM; lipid storage change, negative = inhibition: at the top concentration. A digest of the protocol: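 Laser-scanning cytometry quantifies lipid droplet accumulation (500–530 nm total intensity; droplet/cell object ratio) in oleic acid-fed (400 uM added) Drosophila S3 cells treated with a concentration series. 20 uM Triacsin C defined 100% inhibition.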
(Quantitative high-throughput screening tests each substance at several concentrations.)
Consider `CN(C)c1cc(Nc2ccc(O)cc2)c([N+](=O)[O-])c2nonc12`, for which the “lipid storage change, negative = inhibition” value is -2.02% (inactive) and the cell number change is 4.46%.
As to `O=C(Nc1ccccc1C(=O)O)c1ccc(Cl)c(S(=O)(=O)N2CCOCC2)c1`, the compound was classed as inactive and the cell number change worked out at -21%.
As for `COc1ccc(CCNC(=O)c2ccco2)cc1OC`, the “lipid storage change, negative = inhibition” value was 5.81% (inactive) and the cell number change was 10.7%.
The matching figures for `COc1ccc(-c2c3c(=O)n(C)c(=O)n(C)c3cn2-c2ccccc2O)cc1`: -3.76% (inactive) and 9.81%.
With `Cc1cccc(N2CCN(C(=O)c3ccc(CNc4c(N5CCC(C)CC5)c(=O)c4=O)cc3)CC2)c1C`, the “lipid storage change, negative = inhibition” value is -0.571% (inactive) and the cell number change worked out at 1.91%.
Take `O=C(Nc1ccc(C(=O)Oc2ccccc2)c(O)c1)c1ccccc1`: the “lipid storage change, negative = inhibition” value is -0.0459% (inactive) and the cell number change is -6.44%.
The matching figures for `O=C(NNC(=O)c1ccc(Br)s1)NC1CCCCC1`: 2.2% (inactive) and 8.62%.
The matching figures for `CCOc1ccc(CCNC(=O)c2sc3nc4n(c(=O)c3c2C)CCC4)cc1`: -17.7% (inactive) and 17.9%.
The matching figures for `COc1ccccc1C1NC(=O)NC(C)=C1C(=O)OC1CCCCC1` (stereo not given): -7.89% (inactive) and -18.5%.
As to `CN(C)S(=O)(=O)c1ccc(C(=O)/C=C/c2cccnc2)cc1`, the Potency was 0.326 µM (active) and the cell number change was 10.3%.
Take `CC(C)C(=O)Nc1ccc(C(=O)N2CCN(C(=O)c3ccco3)CC2)cc1`: the Potency was 4.61 µM (active) and the cell number change worked out at 6.86%.
As to `Cc1ccccc1S(=O)Cc1ccc(C(=O)NCCCN2CCCCC2)o1` (stereo not given), the Potency is 4.11 µM (active) and the cell number change was -18.3%.
Consider `Cc1ccc(S(=O)(=O)Nc2cccc(-c3ccc4nncn4n3)c2)cc1`, for which the lipid storage change, negative = inhibition was -0.542% [at 0.0737 µM] (inactive).
As for `COc1cc(S(=O)(=O)N(Cc2cccnc2)Cc2cccc(OC)c2OC)ccc1-n1cnnn1`, the “lipid storage change, negative = inhibition” value was -2.65% (inactive) and the cell number change is -1.62%.
The matching figures for `CN(Cc1ccccc1)S(=O)(=O)c1ccc(OCC(=O)Nc2cccc([N+](=O)[O-])c2)cc1`: 5.75% (inactive) and 18.8%.
Regarding `CCN(C(=O)CN1CCN(c2cccc(Cl)c2)CC1)c1c(N)n(Cc2ccccc2)c(=O)[nH]c1=O`, the “lipid storage change, negative = inhibition” value is 8.94% (inactive) and the cell number change is -10%.
The matching figures for `Brc1ccccc1CN1CCC(N2CCCCC2)CC1`: 11.6% (inactive) and -5.87%.
The matching figures for `COc1ccc(-c2noc(-c3ccccc3C(=O)Nc3cccc(OC)c3)n2)cc1`: 13.9% (inactive) and 2.43%.
The matching figures for `CCOC(=O)C(C(=O)NCCCN1CCOCC1)C1CCCCC1` (stereo not given): -0.852% (inactive) and 5.53%.
In the case of `CCSc1nnc2c(n1)[nH]c1c(C)cccc12`, the Potency is 20.6 µM (active) and the cell number change was -28.9%.
Regarding `O=C(COC(=O)Cc1n[nH]c(=O)c2ccccc12)Nc1ccc(Cl)cc1F`, the “lipid storage change, negative = inhibition” value was 4.92% (inactive) and the cell number change turned out to be -2.17%.
Turning to `Cc1ccc(Nc2nc(C(=O)N3CCC(C(=O)NCCN4CCOCC4)CC3)cs2)cc1`, the compound was called inactive.
As for `CC(=O)c1cccc(NC(=O)c2sc(Cl)nc2C)c1`, the compound was called inactive and the cell number change is 12.6%.
Regarding `CCn1nc(NC(C)=O)c2cc3cccc(C)c3nc21`, the “lipid storage change, negative = inhibition” value is 16% (inactive).
`N#Cc1cc(N2CCCCC2)c([N+](=O)[O-])cc1C#N`: the call was inactive and the cell number change is -3.02%.
In the case of `CCS(=O)(=O)Nc1cccc(-c2ccc3nnc(-c4cccnc4)n3n2)c1`, the Potency was 5.8 µM (active) and the cell number change was found to be -27%.
Consider `Cc1ccc(CN2CCN(Cc3c[nH]c4ccccc34)CC2CCO)o1` (stereo not given), for which the “lipid storage change, negative = inhibition” value was -12.5% (inactive) and the cell number change came to 12.4%.
The matching figures for `Cc1ccc(S(=O)(=O)NNC(=O)CCC(=O)Nc2ccccc2)cc1`: -16.6% (inactive) and 20.4%.
As to `CCn1cc([N+](=O)[O-])c(C(=O)N2CCCCCC2)n1`, the “lipid storage change, negative = inhibition” value is 0.775% (inactive) and the cell number change amounted to 11.5%.
As for `C(=N\n1cnnc1)/c1ccc2c(c1)OCO2`, the cell number change is 14.5% and the lipid storage change, negative = inhibition was 3.76% [at 9.22 µM] (inactive).
The matching figures for `N#C/C(=C\c1ccc(-c2ccccc2C(=O)O)o1)c1nc2ccccc2[nH]1`: -1.22% and -14.4% (inactive).
For `Cc1cc(Oc2nnnn2-c2ccccc2)ccc1Cl`, the call was inactive.
With `CCOC(=O)N1CCN(S(=O)(=O)c2ccc3c(c2)SC(C)C(=O)N3)CC1` (stereo not given), the result was inactive and the cell number change came out at -22.8%.
As to `CCOC(=O)/C(=N\Nc1cccc(Cl)c1)Sc1nnc(-c2ccc(OC)cc2)n1C`, the “lipid storage change, negative = inhibition” value was 13.8% (inactive) and the cell number change is 1.18%.
The matching figures for `O=C(Oc1ccc(Cl)c2cccnc12)N1CCCCCC1`: 2.39% (inactive) and 0.575%.
Regarding `Cc1ccc(S(=O)(=O)Nc2cc(C(C)C)c(O)cc2C)cc1`, the “lipid storage change, negative = inhibition” value is 6.78% (inactive) and the cell number change was -20%.
The matching figures for `Oc1ccc(CNC2CCCCC2)cc1`: 15.6% (inactive) and 0.0125%.
For the compound `CCOC(=O)c1cc(C)nc(Sc2ccc(C)cc2)c1C#N`, the “lipid storage change, negative = inhibition” value was 6.61% (inactive) and the cell number change was found to be 3.68%.
With `CC(=O)N(CCCN(C)C)Cc1ccccn1`, the “lipid storage change, negative = inhibition” value was -10.4% (inactive) and the cell number change was 6.64%.
The matching figures for `O=C(CN1C(=O)C2CC=CCC2C1=O)NC1=NCCS1` (stereo not given): -0.923% (inactive) and 4.96%.
The matching figures for `CC1(C(=O)NC2CCCCCC2)CCC(=O)N1Cc1ccc2c(c1)OCO2` (stereo not given): -10.3% (inactive) and -18.4%.
`O=C1/C(=N\S(=O)(=O)c2cccs2)C([n+]2ccccc2)=C([O-])c2ccccc21`: the Potency was 20.6 µM (active) and the cell number change is -19.9%.
`Nc1ccc(C(=O)OCCCc2nc3cc4ccccc4cc3[nH]2)cc1`: the Potency was 25.9 µM (active) and the cell number change was -15.5%.
With `Cc1cc(C(=O)N2CCc3c([nH]c4ccccc34)C2c2cccc(Cl)c2)nn1C` (stereo not given), the “lipid storage change, negative = inhibition” value was -2.18% (inactive) and the cell number change stood at -10.9%.
For `O=C(O)CCCCCNc1nc2ncn(Cc3ccccc3)c2c(=O)[nH]1`, the Potency is 32.6 µM (active) and the cell number change was -20%.
In the case of `COc1cc(C(C)=O)ccc1COc1ccc(C(=O)OC(C)C(=O)NC(N)=O)cc1OC` (stereo not given), the “lipid storage change, negative = inhibition” value was 6.34% (inactive) and the cell number change was 7.94%.
The matching figures for `Cc1cc[n+](Cc2ccc([N+](=O)[O-])cc2)cc1`: -6.36% (inactive) and -4.93%.
With `COc1ccc(N2C(=O)Cc3ccccc3C2=O)cc1`, the “lipid storage change, negative = inhibition” value was 7.06% (inactive) and the cell number change was 10.9%.
Take `O=C(CN1C(=O)c2cccnc2Oc2ccc(Cl)cc21)NCCc1ccccc1`: the compound was classed as inactive and the cell number change is 10.9%.
As for `CC1CC(NC(=O)c2cc3c(=O)n4ccccc4nc3n2C)CC(C)(C)C1` (stereo not given), the Potency was 18.4 µM (active) and the cell number change was 3.3%.
For `CCn1c(CNc2ccc(C)cc2)nnc1SCC(=O)NCc1ccccc1`, the “lipid storage change, negative = inhibition” value was 17.1% (inactive) and the cell number change is -12.4%.
`Cn1c(SCC(=O)N2CCN(c3ccccc3)CC2)nnc1-c1ccccc1`: the result was inactive and the cell number change was found to be 1.56%.
As to `O=C(CN1CCN(c2ccccc2F)CC1)Nc1ccc2c(c1)CCC2`, the compound was called inactive and the cell number change is -8.56%.
Turning to `COc1ccccc1NC(=O)c1ccc(-c2ccccc2[N+](=O)[O-])o1`, the “lipid storage change, negative = inhibition” value is -1.69% (inactive).
Regarding `Cc1ccc(C(=O)NCc2ccco2)cc1S(=O)(=O)N1CCOCC1`, the “lipid storage change, negative = inhibition” value is -5.7% (inactive) and the cell number change was -14.2%.
As to `COc1ccc(OC)c(S(=O)(=O)N2CCN(c3ccccn3)CC2)c1`, the compound was classed as inactive and the cell number change worked out at -24%.
For the compound `CN(c1ccc(C(=O)N2CCOCC2)cc1)S(C)(=O)=O`, the Potency is 25.9 µM (active) and the cell number change is -14.6%.
The matching figures for `O=C(OCC(=O)N1CCCC1=O)c1nc(Cl)c(Cl)c(Cl)c1Cl`: 7.08 µM (active) and -29%.
Take `CCC(C)C1NC(=S)N(C2CCCCC2)C1=O` (stereo not given): the “lipid storage change, negative = inhibition” value was 3.53% (inactive) and the cell number change is -20.3%.
The matching figures for `Cc1ccc(OCC(=O)NNC(=O)c2cccnc2)cc1C`: -5.08% (inactive) and 0.125%.
